From the supplement of paper PMC12636033
± gives the standard deviation of the averaged measurements. Over roughly 33,000 sequences, “E-score (rank enrichment, -0.5 to 0.5)” has its median near -0.0028; the highest 2% begin near 0.23. For the sample, the highest values were picked, then their nearest neighbours and some sequences at random.

These sequences were tested on 2Sb-muMax20 (muMax20 with two 1,3-bis(methyl)benzene Cys staples, A13C/A17C and Q88C/A92C, C-terminal Lys) (assay: PBM 8-mer E-score (E-score (rank enrichment, -0.5 to 0.5)); higher = stronger preferential binding).
Method: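 Protein binding microarray (universal PBM chip covering all 10-mers in fixed probe flanks) with chemically synthesized human Max(13-93) bHLH-LZ analogs (not full-length Max) bearing noncanonical residues (hArg, Tha, Aib, Nle at 65) and aromatic Cys staples. Read-out per 8-mer (and its reverse complement): E-score (rank-based enrichment, -0.5 to 0.5) and Z-score of median probe intensity.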

Sequence	PBM 8-mer E-score
ATAAGAAC	0.239 ± 0.022
GACATACC	-0.168 ± 0.044
CGCATTAA	0.0701 ± 0.0015
CACGTGTA	0.3871 ± 0.0038
ATGCCGCA	0.0568 ± 0.0082
CAAGGGGA	0.24 ± 0.015
GTTCCGTA	-0.187 ± 0.024
ACCCCAAA	0.2008 ± 0.0017
GGACACAC	-0.0301 ± 0.051
ATCAAACG	-0.0315 ± 0.075
AAGACCTA	0.0674 ± 0.017
TGGTACAA	0.265 ± 0.021
ACTACGTC	0.0847 ± 0.0011
ATCTACTG	-0.00445 ± 0.014
CACGAATC	-0.015 ± 0.029
CGCCCCAC	0.253 ± 0.11
AGCATTGG	-0.0228 ± 0.0039
AAACCGTT	-0.108 ± 0.016
GCCAACTA	0.0147 ± 0.076
GCCAAATA	0.136 ± 0.0084
AATACAAC	0.218 ± 0.053
GAAGGAGA	0.278 ± 0.031
GTTTGAGA	-0.0465 ± 0.092
CATTAGCC	-0.0287 ± 0.08
AACGTGTC	-0.0169 ± 0.047

Sequence	PBM 8-mer E-score
AATATCCC	0.245 ± 0.056
CATAACTA	0.0553 ± 0.058
GTAGCTAC	0.0481 ± 0.06
CACCTATA	0.232 ± 0.056
CGCCACGC	-0.118 ± 0.0025
AGTAATTA	0.202 ± 0.03
CGAATGTA	0.241 ± 0.011
GAAATGGC	0.0246 ± 0.0079
CAGGGAGC	-0.238 ± 0.051
CGGCACAG	-0.151 ± 0.028
AATCCCCA	0.258 ± 0.01
AAGTCAGC	-0.0311 ± 0.05
GTAATTAC	0.2036 ± 0.0011
CATGATTA	0.236 ± 0.035
CCAAACTA	0.234 ± 0.0031
AAGACGTC	0.0152 ± 0.028
GTAGACAC	0.0487 ± 0.053
TATGAATA	0.211 ± 0.052
CGCTGACA	-0.122 ± 0.0063
AACTTTGT	0.12 ± 0.0076
ATAAGGAT	0.277 ± 0.0071
GAAGCGAC	-0.0841 ± 0.007
AATTTGTA	0.0698 ± 0.0044
ATGGAAGG	-0.00186 ± 0.021
ATATTATC	0.112 ± 0.0097

Sequence	PBM 8-mer E-score
CCTCCCAA	0.0447 ± 0.088
GGACACGA	-0.122 ± 0.0082
AAACAAAC	0.0967 ± 0.0062
CTCCCACC	0.27 ± 0.025
CATATATA	0.194 ± 0.0063
ACTCCCCA	0.309 ± 0.0089
AAACGAAT	0.0979 ± 0.067
AAACTTCA	0.0459 ± 0.067
GATGAAAC	0.0586 ± 0.022
ACCGTCAG	-0.115 ± 0.051
ATCTTAAT	0.232 ± 0.042
CTACGTGA	0.0198 ± 0.047
ACATGCAT	0.363 ± 0.013
CGGTATTC	-0.204 ± 0.072
ACCCGTAA	-0.0543 ± 0.035
ACGAACTG	-0.134 ± 0.02
AGTGATTA	0.0652 ± 0.034
AAATCCGA	0.0186 ± 0.034
AGTATATA	0.334 ± 0.041
ATGGGGTG	0.238 ± 0.0055
AGCATTAA	0.245 ± 0.037
GGAAAGCC	-0.00378 ± 0.093
ACACCCCA	0.224 ± 0.036
ATTACACC	0.254 ± 0.06
CTTGATTA	0.159 ± 0.039

Sequence	PBM 8-mer E-score
GGAATGCC	-0.081 ± 0.011
ATTGGGTA	0.161 ± 0.015
CGTGCACA	0.123 ± 0.094
CGTGTGAA	-0.155 ± 0.051
CGCCCACG	-0.0314 ± 0.056
GCTCTGGA	-0.0441 ± 0.02
AACATGTT	0.122 ± 0.0036
CAAAACGA	0.103 ± 0.0049
AACAGCGA	-0.213 ± 0.047
GGGAATCA	-0.0266 ± 0.031
ATTTTACC	0.147 ± 0.025
AACCCCTA	0.176 ± 0.0048
AGGGGGAG	-0.0302 ± 0.048
CCCATTAA	0.13 ± 0.0083
ATCGGATC	-0.225 ± 0.064
ATCACCCA	0.0137 ± 0.037
CAACCCCA	0.294 ± 0.051
AGTAATAG	0.255 ± 0.043
AAACGATA	0.0414 ± 0.058
ATAATGGG	0.238 ± 0.034
AATAATTA	0.269 ± 0.06
GGAAATTA	0.304 ± 0.016
CACTAGAG	-0.0261 ± 0.065
ACCGGGTA	-0.1338 ± 0.00064
CCACAGAG	-0.0457 ± 0.076

Sequence	PBM 8-mer E-score
AACGGTGG	-0.0485 ± 0.0095
AGCGATCA	-0.298 ± 0.021
AAAGCCAG	-0.092 ± 0.033
ATGAACTA	0.27 ± 0.054
AGGTAAAG	0.2635 ± 0.0021
GCATTTTA	0.151 ± 0.0045
AGTGGCTA	-0.0163 ± 0.084
AATGGACA	0.0255 ± 0.059
AGGCGGGA	0.08088 ± 0.00027
AGTGTTGG	0.043 ± 0.048
GTATTTTA	0.0366 ± 0.0083
AGTGACTG	-0.0977 ± 0.053
AAGTATTA	0.157 ± 0.094
AGCTTAGC	-0.123 ± 0.011
AGTCAATA	0.09 ± 0.0033
ACGTAGAA	-0.00421 ± 0.0043
TAATATTA	0.35 ± 0.0053
CTGACCAC	-0.0726 ± 0.025
GAATACAA	0.164 ± 0.0018
CCTACGCG	0.0631 ± 0.019
CTTAACAC	0.173 ± 0.015
TTACTAAA	0.035 ± 0.037
GCTGTGCA	-0.0668 ± 0.075
AGACGTAA	0.0336 ± 0.059
GGCACACA	-0.16 ± 0.044

Sequence	PBM 8-mer E-score
ATGGCTAC	0.106 ± 0.049
CTACAACA	0.0685 ± 0.041
AGCCTTCA	0.149 ± 0.085
CAGGAAAC	-0.0883 ± 0.035
CTACTAAG	-0.0175 ± 0.014
ACCACGCA	-0.0882 ± 0.019
CCGCACTA	-0.0974 ± 0.0081
AATAATGC	0.213 ± 0.083
GATACAAC	0.0906 ± 0.034
ATACGTAT	0.407 ± 0.031
ATACGTTG	0.11 ± 0.057
CCGCATAA	0.184 ± 0.0044
AAAGTGTA	0.185 ± 0.019
GTAATAGA	0.253 ± 0.0043
AATTAGCT	0.164 ± 0.022
ATACTTTG	0.18 ± 0.031
TAACGGAA	0.149 ± 0.021
AAGCCCCG	0.0771 ± 0.022
ATTACACG	0.0209 ± 0.026
GAGATACA	0.0204 ± 0.028
GAGGGTCA	-0.00483 ± 0.032
AACACTAG	0.193 ± 0.0046
GGACAAAA	0.0253 ± 0.017
ACTAATAC	0.188 ± 0.061
AGCGTGGC	-0.119 ± 0.04

Sequence	PBM 8-mer E-score
ACACCTAT	0.0344 ± 0.0022
ACGCCCCT	0.109 ± 0.11
TAGGTATA	0.138 ± 0.011
CTATAATA	0.0375 ± 0.0029
CGGTAAGA	0.00167 ± 0.075
TTGTACAA	0.29 ± 0.033
ACATACAC	0.127 ± 0.016
CCAATCTA	0.094 ± 0.0061
AATGCTTG	-0.00273 ± 0.049
CGATAACG	-0.0616 ± 0.034
GTGATCAA	-0.00195 ± 0.013
GCAACACC	0.0523 ± 0.023
AAGGCCCG	-0.159 ± 0.055
AACCATAT	0.232 ± 0.0038
GTGTTAAC	-0.018 ± 0.016
ACCCAAAA	-0.0026 ± 0.17
GCGTGTTA	0.0351 ± 0.018
GAGTCGGA	-0.0932 ± 0.037
GAACGATA	0.0756 ± 0.039
CCCCCACG	0.0751 ± 0.11
AATTGGGC	0.1581 ± 0.00092
ATTAACAC	0.239 ± 0.026
